Records with an inconclusive call do not appear. Calls of active or inactive are those of the source. Unless noted, calls come from the whole dose curve; as a rule, active = well fitted curve in either direction with a large enough effect (not every such curve was filed as active); inconclusive = small, poorly fitted or top-dose-only effect, or another doubt; inactive = flat fitted curve, though single readings scatter.
Columns and labels:
[1] = AP1 Signaling Pathway (AID 357); settings: ME-180 AP-1-bla reporter, EGF-induced, beta-lactamase ratio, 5 h; at 17.2 µM (top of the series) unless noted;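 note: ME-180 reporter cells stimulated with EGF at its EC50 level; % is set by controls: 0 for no effect and ±100 for the full control effect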
Procedure, shortened: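 Titration-series screen for positive or negative modulators of EC50 EGF-induced signaling in ME-180 cells carrying an AP-1-driven beta-lactamase reporter. After 5 hours at 37 degrees Celsius, CCF4 460nm/530nm emission ratio gave %Activity; AC50 values derived.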

[2] = NFAT Signaling Pathway (AID 444); settings: Jurkat NFAT-bla M1, carbachol, beta-lactamase ratio, 5 h; at 17.2 µM (top of the series) unless noted;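 note: carbachol stimulus at about its EC50 of 1 µM final; % is set by controls: 0 for no effect and ±100 for the full control effect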
Procedure, shortened: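 Jurkat cells carrying an NFAT-driven β-lactamase reporter and co-transfected muscarinic M1 receptor were treated with compound plus carbachol (1 uM final, an EC50 level) for 5 h at 37 °C. CCF4 loading followed for 1 h at RT; 460/530 nm ratio gave %activity.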

[3] = Stat Signaling Pathway (AID 446);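 note: ME-180 cervical cancer cells given 40 pM IL-6 alongside compound; SIE-controlled beta-lactamase reporter measured as 460/530 nm FRET emission ratio; % is set by controls: 0 for no effect and ±100 for the full control effect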
Procedure, shortened: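 Normalization used AC90 stimulation (300 pM IL-6) and AC90 inhibition (125 nM pan-JAK inhibitor at 40 pM IL-6). The underlying signal is SIE-driven beta-lactamase in ME-180 cells after 5 h IL-6 exposure with compound.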

[4] = target: Glucocorticoid receptor (Homo sapiens) (UniProt P04150); assay: GR-GFP Redistribution (AID 450;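 active = compounds whose dose series gives a full or clear partial fitted curve of increased nuclear translocation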; note: potency is the fitted concentration of half-maximal effect); settings: U2OS GR-GFP nuclear translocation, laser cytometry, 2 h
[5] = qHTS Assay for Identification of Small Molecule Agonists for Hypoxia Response Element Signaling Pathway (AID 914; active = well fitted activation curve with a large enough effect in the signal ratio, with a control signal flat, not every such curve was filed as active; the % refers to the signal ratio; note: % of control where 0% means no effect); settings: ME-180 (cervical carcinoma) HRE-bla reporter, beta-lactamase ratio, CoCl2, 17 h; activation: active compounds read high
Procedure, shortened: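 Reporter activity (beta-lactamase, CCF4 460nm/530nm ratio) in HRE-bla ME-180 cells is recorded after 17 h compound exposure with EC50 CoCl2 at 37 degrees Celsius. AC50 values come from titration data.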

[6] = target: Glucocorticoid receptor (Homo sapiens) (UniProt P04150); assay: GR-EFC Redistribution (AID 451; calls by dose curve; note: potency is the fitted concentration of half-maximal effect); settings: CHO-K1 GR-EFC translocation, beta-gal luminescence, 2 h
Procedure, shortened: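 CHO-K1 cells stably expressing nuclear-localized β-gal enzyme acceptor and GR fused C-terminally to the enzyme donor fragment; ligand-driven nuclear translocation restores β-gal by complementation. Compounds titrated up to 46 uM final, 2 h at 37 °C; luminescence read.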

[7] = target: Mitogen-activated protein kinase 10 (Mus musculus) (UniProt Q61831); assay: JNK3 AlphaScreen Assay (AID 530);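 note: kinase came from lysate of stimulated human HepG2 cells; signal reports phosphorylation of biotinylated GST-cJun 1-79 at Ser73 with 10 µM ATP; % is set by controls: 0 for no effect and ±100 for the full control effect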
Procedure, shortened: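 Biotinylated GST-cJun(1-79) served as substrate for JNK3 in HepG2 lysates stimulated with IL-1beta and TNF-alpha. ATP was 10 uM final, pH 7.6. Ser73 phosphorylation was quantified by AlphaScreen (680 nm excitation).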

[8] = target: 3',5'-cyclic-AMP phosphodiesterase 4B (Homo sapiens) (UniProt Q07343); assay: qHTS Assay for Inhibitors of PDE-IV (AID 607; active = well fitted activation curve with a large enough effect in the main read-out, with a control signal flat, not every such curve was filed as active; note: % of control where 0% means no effect)
Procedure, shortened: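 HEK293 ACTOne cells with CNG channel (1000/well), endogenous PDE4; membrane potential dye, compounds up to 22.9 uM final. Fluorescence Ex 535/Em 590; RO 20-1724 (100 uM final) as reference.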

[9] = target: Guanine nucleotide-binding protein G(i) subunit alpha-1 (Homo sapiens) (UniProt P63096); assay: qHTS Assay for Inhibitors of RGS12 GoLoco Motif Activity (Green Fluorophore) (AID 879; active = well fitted curve in the direction sought with a large enough effect; an effect the other way counts as inactive or inconclusive;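 note: 0% = labeled peptide with Gαi1 and full inhibition = labeled peptide alone without protein; negative values mean loss of peptide binding seen as reduced polarization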)
Procedure, shortened: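 A drop in FITC polarization marked displacement of the FITC-tagged RGS12 GoLoco peptide (10 nM) from Gαi1 (50 nM). Compounds were incubated 10 min at room temperature in Tris pH 7.5 buffer containing 150 mM NaCl, 0.1 mM GDP and 0.05% NP40; unlabeled peptide titration served as control.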

[10] = qHTS Assay for Identification of Small Molecule Antagonists for NFkB Signaling Pathway (AID 895; active = well fitted inhibition curve with a large enough effect in the signal ratio, with a control signal flat, not every such curve was filed as active; the % refers to the signal ratio; note: % is set by controls: 0 for no effect and ±100 for the full control effect)
Procedure, shortened: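 NFkB-bla ME-180 cervical carcinoma cells with beta-lactamase reporter under NFkB response element; compounds added, then TNF alpha at 10 pM final (EC50), 5 h at 37 C. LiveBLAzer substrate 2 h, room temperature; emission 460/530 nm at 405 nm excitation.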

[11] = target: Muscarinic acetylcholine receptor M1 (Rattus norvegicus) (UniProt P08482); assay: qHTS Assay for Antagonists of Acetylcholine Muscarinic M1 Receptor: Measurement of IP-One Response (AID 944; active = well fitted curve in the direction sought with a large enough effect; an effect the other way counts as inactive or inconclusive; note: nearly all actives have a fitted effect of over 75% in size)
Procedure, shortened: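 Antagonism was measured as loss of carbachol-driven (EC80) IP1 accumulation in CHO cells carrying rat M1, using a homogeneous IP-One TR-FRET kit read at 620 and 665 nm.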

[12] = target: Pyruvate kinase PKM (Homo sapiens) (UniProt P14618); assay: qHTS Assay for Activators of Human Muscle Pyruvate Kinase (AID 954; active = well fitted curve in the direction sought with a large enough effect, not every such curve was filed as active;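 note: 0% = uninhibited enzyme and -100% = no enzyme or full thiadiazolimine inhibition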)
Procedure, shortened: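 Compound pinned into substrate mix (0.5 mM PEP, 0.1 mM ADP), then 0.1 nM PKM2 added; 1 h, RT. Stop/detection luciferase reagent added, luminescence read. Normalized to no-inhibition and no-enzyme or reference-inhibitor controls.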

[13] = target: Alpha-galactosidase (Coffea arabica) (UniProt Q42656); assay: Counterscreen for Glucocerebrosidase Inhibitors: qHTS Assay for Coffee Bean alpha-Galactosidase at pH 4.5 (AID 957; active = well fitted curve in the direction sought with a large enough effect; an effect the other way counts as inactive or inconclusive;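 note: plate controls were enzyme alone for no effect and no enzyme for full effect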)
Procedure, shortened: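 Quantitative HTS of compounds (0.7 nM to 77 uM) against coffee bean alpha-galactosidase at pH 4.5, measuring 4-methylumbelliferone fluorescence released from 80 uM substrate.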

[14] = target: Alpha-galactosidase A (Homo sapiens) (UniProt P06280); assay: Counterscreen for Glucocerebrosidase Inhibitors: qHTS Assay for Human alpha-Galactosidase at pH 4.5 (AID 992; active = well fitted curve in the direction sought with a large enough effect; an effect the other way counts as inactive or inconclusive; note: 0% is about no effect)
Procedure, shortened: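 Steps: enzyme (2 nM final), then compound across 0.7 nM to 77 uM, then 80 uM fluorogenic galactopyranoside substrate; incubate 20 min at room temperature; quench at pH 10; measure fluorescence at 365/440 nm.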

[15] = target: Alpha-galactosidase (Coffea arabica) (UniProt Q42656); assay: Counterscreen for Glucocerebrosidase Inhibitors: qHTS Assay for Coffee Bean alpha-Galactosidase at pH 5.9 (AID 998; active = well fitted curve in the direction sought with a large enough effect; an effect the other way counts as inactive or inconclusive;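 note: plate controls were uninhibited enzyme for no effect and no-enzyme basal signal for full effect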)
Procedure, shortened: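 In 50 mM citric acid pH 5.9 with 0.005% Tween-20, coffee bean enzyme hydrolyses 80 uM 4-MU alpha-D-galactopyranoside over 20 min at RT. Activity is normalized to controls; AC50 comes from Hill-modelled concentration-response data.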

[16] = qHTS Assay for Identification of Small Molecule Agonists for Thrombopoietin (TPO) Signaling Pathway (AID 917; active = well fitted curve in the direction sought with a large enough effect; an effect the other way counts as inactive or inconclusive; note: % is set by controls: 0 for no effect and ±100 for the full control effect)
Procedure, shortened: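 Stimulation at the TPO EC50 (26 pM final) was used to detect activators. Ba/F3 mouse cells bearing human TPO receptor and a luciferase reporter under the Glycoprotein IIb promoter were exposed to compounds for 24 hrs at 37 C.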

3',5'-cyclic-AMP phosphodiesterase 4B (Homo sapiens), sequence (Q07343 whole entry, looked up): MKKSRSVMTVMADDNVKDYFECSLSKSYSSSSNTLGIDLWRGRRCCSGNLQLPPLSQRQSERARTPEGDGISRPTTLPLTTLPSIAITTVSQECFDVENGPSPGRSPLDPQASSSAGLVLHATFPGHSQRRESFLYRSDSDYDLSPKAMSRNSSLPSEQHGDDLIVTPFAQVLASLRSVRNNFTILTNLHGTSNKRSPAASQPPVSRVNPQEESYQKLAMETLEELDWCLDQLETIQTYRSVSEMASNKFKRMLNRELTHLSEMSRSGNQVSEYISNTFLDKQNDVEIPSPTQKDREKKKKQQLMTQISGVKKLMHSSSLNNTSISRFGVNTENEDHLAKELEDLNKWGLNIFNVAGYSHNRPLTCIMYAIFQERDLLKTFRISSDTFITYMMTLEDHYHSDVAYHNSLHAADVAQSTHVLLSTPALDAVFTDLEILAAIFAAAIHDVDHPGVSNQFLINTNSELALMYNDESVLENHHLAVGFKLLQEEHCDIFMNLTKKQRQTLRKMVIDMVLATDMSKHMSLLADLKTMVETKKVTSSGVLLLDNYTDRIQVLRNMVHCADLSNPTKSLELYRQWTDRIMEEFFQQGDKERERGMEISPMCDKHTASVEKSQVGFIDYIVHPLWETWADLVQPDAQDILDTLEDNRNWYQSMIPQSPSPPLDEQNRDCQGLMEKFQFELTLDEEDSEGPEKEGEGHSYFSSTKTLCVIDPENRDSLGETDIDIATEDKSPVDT
Glucocorticoid receptor (Homo sapiens), sequence (P04150 whole entry, looked up, the tested form may be a part): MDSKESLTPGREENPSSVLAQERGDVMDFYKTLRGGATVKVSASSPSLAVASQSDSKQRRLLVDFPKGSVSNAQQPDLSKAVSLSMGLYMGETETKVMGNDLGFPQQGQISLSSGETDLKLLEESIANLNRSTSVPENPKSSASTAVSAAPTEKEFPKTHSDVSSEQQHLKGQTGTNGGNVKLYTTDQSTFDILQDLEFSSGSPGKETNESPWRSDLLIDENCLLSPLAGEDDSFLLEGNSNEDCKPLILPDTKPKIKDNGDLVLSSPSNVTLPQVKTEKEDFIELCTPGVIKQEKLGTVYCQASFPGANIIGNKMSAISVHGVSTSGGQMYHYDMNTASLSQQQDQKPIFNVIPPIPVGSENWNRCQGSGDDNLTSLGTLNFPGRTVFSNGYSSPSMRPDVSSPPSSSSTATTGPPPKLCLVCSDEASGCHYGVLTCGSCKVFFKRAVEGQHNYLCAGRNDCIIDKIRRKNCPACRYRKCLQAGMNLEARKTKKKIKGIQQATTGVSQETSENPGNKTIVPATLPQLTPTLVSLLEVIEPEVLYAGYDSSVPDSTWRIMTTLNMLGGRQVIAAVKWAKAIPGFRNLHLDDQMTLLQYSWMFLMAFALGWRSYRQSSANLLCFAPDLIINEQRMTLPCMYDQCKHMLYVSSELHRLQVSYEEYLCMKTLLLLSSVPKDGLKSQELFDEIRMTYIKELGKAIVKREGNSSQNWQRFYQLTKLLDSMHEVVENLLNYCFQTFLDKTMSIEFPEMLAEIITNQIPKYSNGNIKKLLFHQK
Alpha-galactosidase (Coffea arabica), sequence (Q42656 whole entry, looked up): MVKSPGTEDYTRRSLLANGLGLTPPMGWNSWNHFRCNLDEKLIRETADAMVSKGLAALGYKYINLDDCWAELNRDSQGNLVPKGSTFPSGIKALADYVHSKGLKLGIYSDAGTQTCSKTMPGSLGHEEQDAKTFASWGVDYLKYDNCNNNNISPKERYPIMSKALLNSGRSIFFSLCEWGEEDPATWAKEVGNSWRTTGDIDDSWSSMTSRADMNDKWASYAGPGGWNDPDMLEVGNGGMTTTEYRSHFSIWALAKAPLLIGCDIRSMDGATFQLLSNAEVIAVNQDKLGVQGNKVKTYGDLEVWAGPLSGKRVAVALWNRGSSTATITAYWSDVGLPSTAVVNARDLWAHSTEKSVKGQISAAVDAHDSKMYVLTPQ
Guanine nucleotide-binding protein G(i) subunit alpha-1 (Homo sapiens), sequence (P63096 whole entry, looked up): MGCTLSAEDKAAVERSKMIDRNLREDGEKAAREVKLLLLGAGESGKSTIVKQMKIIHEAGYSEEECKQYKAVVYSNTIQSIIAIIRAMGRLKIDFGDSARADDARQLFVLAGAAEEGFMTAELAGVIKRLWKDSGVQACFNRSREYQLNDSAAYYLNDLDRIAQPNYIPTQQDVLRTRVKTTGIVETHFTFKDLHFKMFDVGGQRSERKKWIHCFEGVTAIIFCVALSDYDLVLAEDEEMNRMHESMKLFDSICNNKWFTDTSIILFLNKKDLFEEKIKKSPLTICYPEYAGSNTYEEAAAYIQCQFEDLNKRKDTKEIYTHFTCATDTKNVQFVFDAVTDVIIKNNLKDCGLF
Muscarinic acetylcholine receptor M1 (Rattus norvegicus), sequence (P08482 whole entry, looked up): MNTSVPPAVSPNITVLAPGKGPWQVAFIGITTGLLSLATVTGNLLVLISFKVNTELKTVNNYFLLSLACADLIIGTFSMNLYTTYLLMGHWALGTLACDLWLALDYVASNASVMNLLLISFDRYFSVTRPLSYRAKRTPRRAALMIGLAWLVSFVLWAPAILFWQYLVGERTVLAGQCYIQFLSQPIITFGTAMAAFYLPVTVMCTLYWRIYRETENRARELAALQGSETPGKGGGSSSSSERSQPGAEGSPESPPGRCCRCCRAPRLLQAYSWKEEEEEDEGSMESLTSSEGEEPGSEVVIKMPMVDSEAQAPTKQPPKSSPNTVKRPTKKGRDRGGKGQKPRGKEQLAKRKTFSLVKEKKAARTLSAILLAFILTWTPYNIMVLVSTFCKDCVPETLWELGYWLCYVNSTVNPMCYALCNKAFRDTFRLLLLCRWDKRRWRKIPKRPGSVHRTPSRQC
Alpha-galactosidase A (Homo sapiens), sequence (P06280 whole entry, looked up): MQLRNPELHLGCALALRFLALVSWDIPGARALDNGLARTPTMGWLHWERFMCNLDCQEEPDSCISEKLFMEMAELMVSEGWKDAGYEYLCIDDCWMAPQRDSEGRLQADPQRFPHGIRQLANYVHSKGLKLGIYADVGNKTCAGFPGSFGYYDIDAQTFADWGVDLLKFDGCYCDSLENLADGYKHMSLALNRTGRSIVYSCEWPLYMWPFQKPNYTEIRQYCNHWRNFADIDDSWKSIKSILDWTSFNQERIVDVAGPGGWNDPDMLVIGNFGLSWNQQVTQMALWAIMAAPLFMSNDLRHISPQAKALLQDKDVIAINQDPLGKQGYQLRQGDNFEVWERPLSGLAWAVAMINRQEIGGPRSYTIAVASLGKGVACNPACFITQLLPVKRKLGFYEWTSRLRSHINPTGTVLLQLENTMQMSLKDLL
Pyruvate kinase PKM (Homo sapiens), sequence (P14618 whole entry, looked up): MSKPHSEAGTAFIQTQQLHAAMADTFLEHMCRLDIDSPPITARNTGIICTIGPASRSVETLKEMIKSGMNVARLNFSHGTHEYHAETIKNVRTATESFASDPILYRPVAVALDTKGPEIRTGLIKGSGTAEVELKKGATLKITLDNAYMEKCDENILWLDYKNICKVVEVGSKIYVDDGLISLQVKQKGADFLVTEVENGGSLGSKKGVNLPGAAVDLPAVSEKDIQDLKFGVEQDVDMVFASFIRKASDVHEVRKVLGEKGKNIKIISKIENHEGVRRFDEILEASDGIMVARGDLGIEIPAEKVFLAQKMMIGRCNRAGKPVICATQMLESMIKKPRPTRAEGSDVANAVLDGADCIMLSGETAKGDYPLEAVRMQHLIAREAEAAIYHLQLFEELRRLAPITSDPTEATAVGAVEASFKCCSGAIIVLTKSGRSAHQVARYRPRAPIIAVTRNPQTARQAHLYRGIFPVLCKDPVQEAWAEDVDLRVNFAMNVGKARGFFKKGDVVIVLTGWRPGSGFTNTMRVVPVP

CC1CN=C(Nc2ccc(N(C)C)cc2)S1 (configuration not stated)
inactive: activity change, negative = inhibition [1] 17.8% | activity change, negative = inhibition [2] -26.5% | outcome [3] | Potency [4] > 20.6 µM | activation [5] 1.86%

O=C(CN1CCN(CCO)CC1)Nc1ccc(Cl)cc1C(=O)c1ccccc1
inactive: activity change, negative = inhibition [1] 3.2% | activity change, negative = inhibition [2] 5.95% | outcome [3] | activation [5] 0.98%

Oc1ccc2c3c1O[C@@H]1[C@@H](O)CC[C@]4(O)[C@H](C2)N(CC2CCC2)CC[C@@]314
inactive: activity change, negative = inhibition [1] 2.34% [at 38 µM] | activity change, negative = inhibition [2] 2.45% [at 38 µM] | outcome [3] | Potency [4] > 46 µM | Potency [6] > 46 µM | outcome [7] | outcome [8] | Potency [9] | Potency [10] | Potency [11] | outcome [12] | outcome [13] | outcome [14] | outcome [15]

CCOc1ccccc1-n1c(O)c(C=Nc2c(C)n(C)n(-c3ccccc3)c2=O)c(=O)[nH]c1=O
inactive: activity change, negative = inhibition [1] -0.373% | outcome [3] | Potency [4] > 20.6 µM

C=CCN1CC[C@@]23CCCC[C@@H]2[C@@H]1Cc1ccc(O)cc13
inactive: activity change, negative = inhibition [1] -10.4% [at 38 µM] | activity change, negative = inhibition [2] -24.3% [at 38 µM] | Potency [4] > 46 µM | Potency [6] > 46 µM | outcome [7] | outcome [8] | Potency [9] | outcome [16] | Potency [11] | outcome [12] | outcome [13] | outcome [14] | outcome [15]

CC1CCC(C(C)C)C(OP(N)(=O)c2ccccc2)C1 (configuration not stated)
inactive: activity change, negative = inhibition [1] -1.85% | activity change, negative = inhibition [2] 16.1% | outcome [3] | Potency [4] > 20.6 µM | activation [5] -7.02%

CNc1ccc2oc(C[C@@H]3O[C@@]4(CC[C@H]3C)O[C@@H]([C@@H](C)C(=O)c3ccc[nH]3)[C@@H](C)C[C@H]4C)nc2c1C(=O)O
active: activity change, negative = inhibition [2] 90.4% [activator] [at 38 µM]
inactive: activity change, negative = inhibition [1] 6.83% [at 38 µM] | outcome [3] | Potency [4] > 46 µM | Potency [6] > 46 µM | outcome [7] | outcome [8]

COCCOC(=O)C1=C(N)Oc2c(c(=O)oc3ccccc23)[C@@]12C(=O)Nc1ccccc12
inactive: activity change, negative = inhibition [1] 10.2% | activity change, negative = inhibition [2] -5.71% | outcome [3] | Potency [4] > 20.6 µM | activation [5] -0.572%

O=C1NCCN2CCCC12 (configuration not stated)
inactive: activity change, negative = inhibition [1] 12% | activity change, negative = inhibition [2] -0.485% | outcome [3] | Potency [4] > 20.6 µM | activation [5] 9.17%

CCC(=NCCN1CCCCC1)c1c(O)n(C)c(=O)n(C)c1=O
inactive: activity change, negative = inhibition [1] 9.93% | outcome [3] | Potency [4] > 20.6 µM

CCCCc1nc(N2CCNCC2)c(C#N)c2c1CSC(C)(C)C2
inactive: activity change, negative = inhibition [1] 3.85% | outcome [3] | Potency [4] > 20.6 µM
